Assay results published in PubChem BioAssay (Tox21).
Inconclusive results are not listed. The source made the active and inactive calls. Unless noted, calls follow the shape of the dose curve; as a rule, active = well fitted curve in the direction sought with a large enough effect in the repeat runs; inconclusive = weak or mixed curves; inactive = no such curve, though single readings can be large; an effect the other way counts as inactive or inconclusive.

Assays:
[1] = qHTS assay to identify small molecule antagonists of the androgen receptor (AR) signaling pathway using the MDA cell line in the presence of 0.5 nM R1881 - cell viability counter screen (AID 1259242); also: nearly all actives have a fitted effect of over 45% in size; also: potency is read from the fitted curve at half-maximal effect
How it was run: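 Human breast carcinoma MDA-kb2 cells, cultured without CO2, receive compounds alongside 0.5 nM (final) R1881 agonist. After 16 hr at 37C, viability is taken as live-cell protease signal.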

[2] = qHTS assay to identify small molecule HDAC inhibitors (AID 1259364); also: potency is read from the fitted curve at half-maximal effect;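 also: wild-type HCT-116 cells with endogenous class I/II HDAC activity; nearly all actives have a fitted effect of over 45% in size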; as to activity change, negative = inhibition: top concentration of the series differs between compounds
How it was run: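 After a 2 hr compound incubation (37C, 5% CO2), HCT-116 cells seeded at 1,500/well the day before received HDAC-Glo reagent; signal read as luminescence after 30 min at room temperature.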

[3] = qHTS assay to identify small molecule HDAC inhibitors - cell viability counter screen (AID 1259365); also: series mostly up to about 92 µM; nearly all actives have a fitted effect of over 50% in size
How it was run: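 CellTiter-Glo luminescence (30 min, room temperature) reported viability after a 2 h compound exposure at 37 C. Cells: wild-type HCT-116, 1,500 per well, seeded the night before.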

[4] = qHTS assay to identify small molecule agonists of the sonic hedgehog signaling (Shh) pathway - cell viability counter screen (AID 1259366); also: nearly all actives have a fitted effect of over 50% in size
How it was run: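 Cytotoxicity counter screen: CellTiter-Fluor reagent added after 23 h compound exposure, then 1 h at 37C and fluorescence read. Cells were 3T3 Gli1-Luc, seeded 2,000 per well and dosed 4 h post-plating.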

[5] = qHTS assay to identify small molecule antagonists of the sonic hedgehog signaling (Shh) pathway - cell viability counter screen (AID 1259367); also: nearly all actives have a fitted effect of over 55% in size
How it was run: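 Viability was read by CellTiter-Fluor fluorescence in the same wells, reagent added 23 hr into compound treatment and incubated 1 hr at 37C. The 3T3 Gli1-Luc reporter cells (2,000/well) received conditioned medium after compound and ran 24 hr.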

[6] = qHTS assay to identify small molecule agonists of the sonic hedgehog signaling (Shh) pathway (AID 1259368; calls by dose curve; also: nearly all actives have a fitted effect of over 15% in size; also: potency is read from the fitted curve at half-maximal effect;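 as to activity change: NIH/3T3-derived 3T3Gli1-Luc cells carrying a stable Gli1-driven firefly luciferase reporter; series mostly up to about 92 µM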)
How it was run: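 Stable NIH/3T3 Gli1-Luc reporter clone; 24 hr cpd exposure after a 4 hr settling period; luminescence endpoint.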

[7] = biological target: Estrogen receptor beta (Homo sapiens) (UniProt Q92731); test: qHTS assay to identify small molecule agonists of the estrogen receptor beta (ER-beta) signaling pathway (AID 1259377; active = well fitted activation curve with a large enough effect in the signal ratio in the repeat runs, not every such curve was filed as active; the % refers to the signal ratio; also: potency is read from the fitted curve at half-maximal effect)
How it was run: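 Ratiometric beta-lactamase FRET read-out came after 2 h substrate loading at room temperature. It followed 16 h compound treatment at 37C of GripTite HEK293T cells carrying a UAS-bla reporter, plated in 2% charcoal-stripped FBS medium.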

[8] = qHTS assay to identify small molecule agonists or antagonists of the thyroid stimulating hormone receptor (TSHR) signaling pathway - wild type cell line counter screen (AID 1259384; calls by dose curve)
How it was run: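 Counter screen in untransfected Hek293: compounds (15-point titration, triplicate) plus phosphodiesterase inhibitor Ro20-1724 added after 18 h plating; 30 min RT. Intracellular cAMP via competitive d2/cryptate immunoassay, 1 h incubation.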

[9] = qHTS assay to identify small molecule agonists of the estrogen receptor alpha (ER-alpha) signaling pathway in the presence of an antagonist - cell viability counter screen (AID 1259386);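 also: cells exposed to compounds for 22 h at 37 °C before the viability read; nearly all actives have a fitted effect of over 30% in size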; also: potency is read from the fitted curve at half-maximal effect; as to activity change, negative = cytotoxicity: series mostly up to about 92 µM
How it was run: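 Steps: 5-day stripped-FBS culture; seed and incubate 24hr; add ICI-182,780 (10.0nM final); pin 15-point compound titration; incubate 22hr at 37C; add CellTiter-Fluor at 21hr; read fluorescence.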

[10] = qHTS assay to identify small molecule phospholipidosis (PLD) inducers (AID 1259344; active = well fitted curve in the direction sought with a large enough effect; an effect the other way counts as inactive or inconclusive; also: potency is read from the fitted curve at half-maximal effect)
How it was run: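 Phospholipid accumulation was scored by imaging: fixed, Hoechst-counterstained HepG2 cells stained with LipidTOX Red after 24 h compound exposure at 37 C. Read-outs were pit count and pit intensity per well or per cell, with amiodarone and DMSO controls.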

[11] = qHTS assay to identify small molecule antagonists of the sonic hedgehog signaling (Shh) pathway (AID 1259369; calls by dose curve; also: nearly all actives have a fitted effect of over 45% in size)
How it was run: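 Gli1 transcriptional reporter (firefly Luc) in NIH/3T3 background, conditioned-medium activated. 24hr exposure, luminescence endpoint.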

[12] = biological target: Estrogen receptor beta (Homo sapiens) (UniProt Q92731); test: qHTS assay to identify small molecule antagonists of the estrogen receptor beta (ER-beta) signaling pathway (AID 1259378; active = well fitted inhibition curve with a large enough effect in the signal ratio in the repeat runs, not every such curve was filed as active; the % refers to the signal ratio)
How it was run: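 Antagonist mode: compounds added to beta-lactamase reporter HEK293T ER-beta-UAS cells stimulated with E2 (1nM final), 16 hr at 37C. LiveBLAzer B/G FRET substrate, 2 hours room temperature, fluorescence read-out.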

[13] = qHTS assay to identify small molecule antagonists of the estrogen receptor beta (ER-beta) signaling pathway - cell viability counter screen (AID 1259382);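 also: HEK293T cells carrying ER-beta-UAS-bla reporter stimulated with estradiol; series mostly up to about 92 µM; nearly all actives have a fitted effect of over 55% in size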
How it was run: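 HEK293T ER-beta-UAS-bla, 2% charcoal-stripped FBS; compounds + 1nM E2 16 hr 37C; CellTiter-Glo luminescence, 30 min RT.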

[14] = qHTS assay to identify small molecule agonists of the androgen receptor (AR) signaling pathway in the presence of an antagonist - cell viability counter screen (AID 1259379); also: nearly all actives have a fitted effect of over 25% in size; also: potency is read from the fitted curve at half-maximal effect;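 as to activity change, negative = cytotoxicity: MDA-kb2 human breast cancer cells carrying an MMTV luciferase reporter; series mostly up to about 92 µM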
How it was run: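 Counter screen for cell viability run in parallel with the AR agonist-mode luciferase assay. MDA-kb2 cells were co-treated with nilutamide (3.0uM final) and compounds, then incubated 16 hr at 37C, and CellTiter-Fluor fluorescence was measured.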

[15] = biological target: Estrogen receptor (Homo sapiens) (UniProt P03372); test: qHTS assay to identify small molecule agonists of the estrogen receptor alpha (ER-alpha) signaling pathway in the presence of an antagonist (AID 1259383; calls by dose curve; also: nearly all actives have a fitted effect of over 15% in size; also: potency is read from the fitted curve at half-maximal effect; as to activation: top concentration of the series differs between compounds)
How it was run: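 ER-alpha agonism measured under antagonist challenge: 10.0nM ICI-182,780 (final) plus compound, 15 concentrations, 22hr, VM7Luc4E2 ERE-luciferase cells. Read by luminescence.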

[16] = biological target: Thyrotropin receptor (Homo sapiens) (UniProt P16473); test: qHTS assay to identify small molecule antagonists of the thyroid stimulating hormone receptor (TSHR) signaling pathway (AID 1259385; calls by dose curve; also: nearly all actives have a fitted effect of over 20% in size; also: potency is read from the fitted curve at half-maximal effect)
How it was run: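 Antagonist mode: compound-treated TSHR-expressing HEK293 cells were stimulated with 1.5 ng/mL TSH (final) in presence of Ro20-1724 for 30 min at RT. HTRF cAMP detection after 1 h; each compound tested at 15 concentrations, triplicate.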

[17] = qHTS assay to identify small molecule agonists of the estrogen receptor beta (ER-beta) signaling pathway - cell viability counter screen (AID 1259380); also: nearly all actives have a fitted effect of over 30% in size
How it was run: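 In this qHTS counter screen, HEK293T cells carrying an ER-beta/UAS beta-lactamase reporter, grown in 2% charcoal-stripped FBS, received compound for 16 hr; ATP-based CellTiter-Glo luminescence was then read after 30 min at room temperature.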

[18] = biological target: Estrogen receptor (Homo sapiens) (UniProt P03372); test: qHTS assay to identify small molecule antagonists of the estrogen receptor alpha (ER-alpha) signaling pathway using the BG1 cell line in the presence of 0.1 nM 17-beta-estradiol (AID 1259244); also: nearly all actives have a fitted effect of over 50% in size
How it was run: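 Seeding of stripped-serum-adapted VM7Luc4E2 cells, 24 h attachment, compound transfer, then 0.1 nM final 17beta-estradiol; after 22 h incubation, ONE-Glo reagent and luminescence reading.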
% is scaled to controls: 0 for no effect and ±100 for the full control effect.

Sequence of Estrogen receptor (Homo sapiens) (P03372 whole entry, looked up): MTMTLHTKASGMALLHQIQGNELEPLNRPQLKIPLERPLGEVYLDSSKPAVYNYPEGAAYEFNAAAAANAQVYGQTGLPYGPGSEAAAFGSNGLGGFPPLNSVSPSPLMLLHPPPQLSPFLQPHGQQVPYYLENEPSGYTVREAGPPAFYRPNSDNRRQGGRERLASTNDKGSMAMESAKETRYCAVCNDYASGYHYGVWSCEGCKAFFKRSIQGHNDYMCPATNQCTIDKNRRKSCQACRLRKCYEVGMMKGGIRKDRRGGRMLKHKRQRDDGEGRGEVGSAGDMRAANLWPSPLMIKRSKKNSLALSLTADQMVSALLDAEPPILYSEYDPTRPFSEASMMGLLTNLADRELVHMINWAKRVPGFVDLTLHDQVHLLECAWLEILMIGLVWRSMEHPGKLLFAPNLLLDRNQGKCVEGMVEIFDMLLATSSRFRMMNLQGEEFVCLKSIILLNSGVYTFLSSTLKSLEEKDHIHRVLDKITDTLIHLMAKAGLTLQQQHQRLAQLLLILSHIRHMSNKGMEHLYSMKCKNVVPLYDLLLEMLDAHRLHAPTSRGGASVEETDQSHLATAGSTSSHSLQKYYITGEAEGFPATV
Sequence of Estrogen receptor beta (Homo sapiens) (Q92731 whole entry, looked up): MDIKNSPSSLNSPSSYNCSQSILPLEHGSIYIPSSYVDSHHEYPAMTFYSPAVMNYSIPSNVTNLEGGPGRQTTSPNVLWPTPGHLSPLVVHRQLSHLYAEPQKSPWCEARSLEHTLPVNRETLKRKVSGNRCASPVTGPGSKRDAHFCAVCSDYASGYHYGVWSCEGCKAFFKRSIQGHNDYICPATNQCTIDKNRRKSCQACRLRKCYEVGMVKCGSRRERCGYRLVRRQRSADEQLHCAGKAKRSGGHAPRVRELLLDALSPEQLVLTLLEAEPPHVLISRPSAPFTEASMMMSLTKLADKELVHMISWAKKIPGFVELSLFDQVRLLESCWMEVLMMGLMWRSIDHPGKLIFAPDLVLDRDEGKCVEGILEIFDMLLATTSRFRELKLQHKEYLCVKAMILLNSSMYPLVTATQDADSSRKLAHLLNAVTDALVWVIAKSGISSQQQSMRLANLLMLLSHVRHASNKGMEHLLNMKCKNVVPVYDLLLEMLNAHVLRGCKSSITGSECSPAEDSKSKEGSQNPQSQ
Sequence of Thyrotropin receptor (Homo sapiens) (P16473 whole entry, looked up): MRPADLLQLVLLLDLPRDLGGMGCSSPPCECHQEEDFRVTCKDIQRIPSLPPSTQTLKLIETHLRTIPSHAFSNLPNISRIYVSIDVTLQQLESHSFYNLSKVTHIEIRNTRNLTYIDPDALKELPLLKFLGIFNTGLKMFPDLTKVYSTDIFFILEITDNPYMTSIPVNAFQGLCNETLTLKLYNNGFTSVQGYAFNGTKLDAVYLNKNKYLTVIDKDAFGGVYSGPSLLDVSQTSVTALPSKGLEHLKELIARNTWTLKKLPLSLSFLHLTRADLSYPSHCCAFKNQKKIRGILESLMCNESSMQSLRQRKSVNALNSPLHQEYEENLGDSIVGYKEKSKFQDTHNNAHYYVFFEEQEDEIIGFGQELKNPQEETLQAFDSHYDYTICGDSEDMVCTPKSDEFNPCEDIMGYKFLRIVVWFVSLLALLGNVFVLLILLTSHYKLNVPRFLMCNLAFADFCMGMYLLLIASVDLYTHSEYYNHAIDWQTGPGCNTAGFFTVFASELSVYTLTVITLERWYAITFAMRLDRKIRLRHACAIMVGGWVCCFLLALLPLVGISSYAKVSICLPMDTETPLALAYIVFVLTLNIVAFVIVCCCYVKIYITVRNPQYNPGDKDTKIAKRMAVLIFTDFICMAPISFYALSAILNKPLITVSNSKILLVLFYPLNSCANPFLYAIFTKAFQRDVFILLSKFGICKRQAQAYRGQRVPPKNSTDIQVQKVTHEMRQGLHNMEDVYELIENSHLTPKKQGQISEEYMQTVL

CN(C)Cc1cc(C(C)(C)C)c(O)c(C(C)(C)C)c1
inactive: Potency [1] | Potency [2] | Potency [3] | Potency [4] | Potency [5] | Potency [6] | Potency [7] | outcome [8] | Potency [9]

O=C1C(c2[nH]c3ccc(S(=O)(=O)O)cc3c2O)=Nc2ccc(S(=O)(=O)O)cc21
inactive: Potency [1] | Potency [10] | Potency [4] | Potency [5] | Potency [11] | Potency [7] | Potency [12] | Potency [13]
active: Potency [2] 54.5 µM

C#C[C@]1(OC(C)=O)CC[C@H]2[C@@H]3CCC4=C[C@@H](OC(C)=O)CC[C@@H]4[C@H]3CC[C@@]21C
active: Potency [10] 10 µM | Potency [7] 335 nM | Potency [15] 53.1 nM | Potency [16] 11.9 µM
inactive: Potency [1] | Potency [2] | Potency [3] | Potency [4] | Potency [5] | Potency [6] | Potency [14] | Potency [13] | outcome [8]

O=[N+]([O-])c1ccc(O)cc1C(F)(F)F
inactive: Potency [2] | Potency [3] | Potency [4] | Potency [5] | Potency [6] | Potency [7] | Potency [17] | Potency [13] | outcome [8] | Potency [16]
active: Potency [1] 27.3 µM | Potency [14] 30.6 µM | Potency [9] 27.3 µM

O=C(O)O
inactive: viability change, negative = cytotoxic [1] 0.635% [at 8.39 µM] | activity change, negative = inhibition [18] -65% [at 8.39 µM] | activity change, negative = cytotoxicity [3] -4.12% [at 8.39 µM] | viability change, negative = cytotoxic [4] 1.19% [at 8.39 µM] | viability change, negative = cytotoxic [5] -2.57% [at 8.39 µM] | activity change [6] 0.72% [at 8.39 µM, stronger effect = higher value] | activity, negative = inhibition [12] 1.94% [at 8.39 µM] | activity change, negative = cytotoxicity [14] -0.506% [at 8.39 µM] | activity change, negative = cytotoxicity [17] -10.9% [at 8.39 µM] | activity change, negative = cytotoxicity [13] -30.1% [at 8.39 µM] | activation [15] 10.5% [at 8.39 µM] | cAMP activity change [8] -3.34% [at 8.39 µM] | activity change, negative = inhibition [16] 0.713% [at 8.39 µM] | activity change, negative = cytotoxicity [9] 1.41% [at 8.39 µM]

CCCC(=O)OC(C)(C)Cc1ccccc1
inactive: Potency [1] | Potency [2] | Potency [3] | Potency [4] | Potency [5] | Potency [6] | Potency [11] | Potency [7] | Potency [12] | Potency [14] | Potency [17] | Potency [13]

CCCC[P+](C)(CCCC)CCCC
inactive: Potency [1] | Potency [18] | Potency [3] | Potency [4] | Potency [5] | Potency [7] | Potency [12] | Potency [14] | Potency [17] | Potency [13] | Potency [15] | outcome [8] | Potency [16] | Potency [9]
active: Potency [6] 19.6 µM

Nc1nc(-c2ccccc2)cs1
inactive: Potency [1] | Potency [3] | Potency [4] | Potency [5] | Potency [6] | Potency [11] | Potency [14] | Potency [17] | Potency [13] | outcome [8] | Potency [16] | Potency [9]
active: Potency [2] 21.6 µM
